The nature of test [1]: Human pregnane X receptor (PXR) small molecule agonists, qHTS cell viability counter screen (AID 1346977). Also: nearly all actives have a fitted effect of over 50% in size. The procedure, abridged:
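Readout is CellTiter-Fluor fluorescence from PXR-Luc HepG2 cells. Plated cells rested 5hr, then were treated with compounds for 24hr at 37C and 5% CO2, with reagent present during the last hour.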
In general terms: Quantitative high-throughput screening tests each substance at several concentrations.

The nature of test [2]: Caspase-3/7 induction in CHO-K1 cells by small molecules, qHTS cell viability counter screen (AID 1346979). Also: nearly all actives have a fitted effect of over 35% in size. The procedure, abridged:
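To flag cytotoxic compounds, treated CHO-K1 wild-type cells were given CellTiter-Fluor at 16hr and read fluorescently after 1hr at 37C; the caspase-3/7 luminescence was measured in these same wells.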

Test [3] is described as follows: Caspase-3/7 induction in CHO-K1 cells by small molecules, qHTS assay (AID 1346980). Also: nearly all actives have a fitted effect of over 15% in size. In short, it runs like this: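 Wild-type cells were seeded at 1,500 per well and settled 5 hr at 37 C, 5% CO2, then exposed to DMSO-dissolved compounds for 17 hr. Caspase-Glo 3/7 reagent was added, and luminescence was read after 30min at room temperature.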
Test [4] can be described thus: Caspase-3/7 induction in HepG2 cells by small molecules, qHTS cell viability counter screen (AID 1346981). Also: series mostly up to about 92 µM; nearly all actives have a fitted effect of over 30% in size. The procedure, abridged: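 Counter screen for cytotoxicity: HepG2 exposed 16 hr to compounds, then CellTiter-Fluor viability signal (fluorescence, 1 hr reagent incubation).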
The target of test [5] is Nuclear receptor subfamily 1 group I member 2 (Homo sapiens) (UniProt O75469). In words: Human pregnane X receptor (PXR) small molecule agonists, qHTS assay (AID 1346982). Also: nearly all actives have a fitted effect of over 35% in size. The procedure, abridged:
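Luminescence (ONE-Glo, 30 min RT) after 24 hr compound exposure of PXR-Luc HepG2 cells; cells rested 5 hr post-plating in 5% charcoal-stripped FBS medium.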

In test [6] the target is Acetylcholinesterase (Homo sapiens) (UniProt P22303). In words: Acetylcholinesterase (AChE) small molecule antagonists: colormetric cell-based qHTS assay (AID 1347395; calls by dose curve; also: nearly all actives have a fitted effect of over 30% in size). The procedure, abridged: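 Neuroblastoma line SH-SY5Y supplied the enzyme; cells were preincubated with compound for 30 min at 37 C and 5% CO2. Acetylthiocholine with DTNB was then added for 90 min at 37 C, and thiocholine was measured by colour.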

Test [7] has the same target. In words: Acetylcholinesterase (AChE) small molecule antagonists: enzyme-based qHTS assay (AID 1347397; calls by dose curve; also: nearly all actives have a fitted effect of over 55% in size). The note with it: Potency: AChE enzyme activity inhibition; outcome: AChE enzyme activity inhibition. The procedure, abridged:
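Human recombinant acetylcholinesterase; substrate acetylthiocholine; thiocholine quantified with DTNB (colorimetric). Compound preincubation 30 min RT; reaction 10 min RT.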

Test [8] has the same target. Briefly: Acetylcholinesterase (AChE) small molecule antagonists: fluorescence cell-based qHTS assay (AID 1347398; calls by dose curve; also: nearly all actives have a fitted effect of over 50% in size). To be noted: Potency: AChE activity; outcome: AChE activity. The procedure, abridged: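 Thiocholine generated from acetylthiocholine by SH-SY5Y cell AChE is detected with Thiolite Green (Ex/Em 490/520 nm) after 40 min at room temperature, following 30 min compound pretreatment at 37 C.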

The target is the same in test [9]. In words: Acetylcholinesterase (AChE) small molecule antagonists: enzyme-based qHTS assay with human liver microsomes (AID 1347399; calls by dose curve; also: nearly all actives have a fitted effect of over 60% in size). The note with it: Potency: qHTS inhibition; outcome: qHTS inhibition. The procedure, abridged:
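Recombinant human AChE (50 mU/mL in the enzyme mix) and human liver microsomes (0.25 mg/mL final) were preincubated with compound and NADPH (0.25 mg/mL final) for 30 min at 37 C. Acetylthiocholine/DTNB was then added; thiocholine was read colorimetrically after 10 min at room temperature.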

Test [10] has as its target Cytochrome P450 2D6 (Homo sapiens) (UniProt P10635). Briefly: Cytochrome P450 Family 2 Subfamily D Member 6 (CYP2D6) small molecule antagonists: luciferase reporter qHTS assay (AID 1671196). Also: nearly all actives have a fitted effect of over 50% in size. Also: potency is read from the fitted curve at half-maximal effect. The procedure, abridged: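 Inhibition of CYP2D6 was gauged by loss of luminescence, since light produced tracks the luciferin generated from a proluciferin substrate. A 10 min room-temperature preincubation preceded 1 h NADPH-supported turnover.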
Background: Reporter assays use an easily measured gene product as a stand-in for the process of interest.

The target in test [11] is Cytochrome P450 2C19 (Homo sapiens) (UniProt P33261). Briefly: Cytochrome P450 Family 2 Subfamily C Member 19 (CYP2C19) small molecule antagonists: luciferase reporter qHTS assay (AID 1671197). Also: nearly all actives have a fitted effect of over 65% in size. Also: potency is read from the fitted curve at half-maximal effect. The procedure, abridged:
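Enzyme-substrate mix with proluciferin substrate (P450-Glo CYP2C19 system) preincubated with compounds 10 min at room temperature; NADPH regeneration solution added, 37C for 1 h; detection reagent stops reaction, luminescence read after 20 min. Ketoconazole positive control.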

Test [12] has as its target Cytochrome P450 2C9 (Homo sapiens) (UniProt P11712). Briefly: Cytochrome P450 Family 2 Subfamily C Member 9 (CYP2C9) small molecule antagonists: luciferase reporter qHTS assay (AID 1671198). Also: nearly all actives have a fitted effect of over 50% in size. Also: potency is read from the fitted curve at half-maximal effect. The procedure, abridged: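 CYP2C9 activity was measured with a P450-Glo proluciferin substrate. Enzyme–substrate mix was held with compound for 10 min at room temperature, then NADPH regeneration solution was added for 1 h at 37C. Luciferin product was read as luminescence.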

Test [13] deals with Cytochrome P450 1A2 (Homo sapiens) (UniProt P05177). In words: Cytochrome P450 Family 1 Subfamily A Member 2 (CYP1A2) small molecule antagonists: luciferase reporter qHTS assay (AID 1671199). Also: nearly all actives have a fitted effect of over 50% in size. Also: potency is read from the fitted curve at half-maximal effect. In short, it runs like this:
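Signal from luciferin formed by CYP1A2 from a proluciferin substrate is read as luminescence, expressed in relative luminescence units. Compounds sit with enzyme 10 min, NADPH-driven reaction runs 1 h, all at room temperature.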

In test [14] the target is Cytochrome P450 3A4 (Homo sapiens) (UniProt P08684). In words: Cytochrome P450 Family 3 Subfamily A Member 4 (CYP3A4) small molecule antagonists: luciferase reporter qHTS assay (AID 1671201). Also: nearly all actives have a fitted effect of over 50% in size. Also: potency is read from the fitted curve at half-maximal effect. The procedure, abridged:
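Setup: enzyme-substrate mix, compound pin transfer, 10 min RT. Reaction: NADPH regeneration solution, 1 h RT. Readout: detection reagent stops turnover, luminescence measured after 20 min, expressed in relative luminescence units.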

Test [15] concerns the target Voltage-gated inwardly rectifying potassium channel KCNH2 (Homo sapiens) (UniProt Q12809). In words: Human Ether-a-go-go-Related Gene (hERG) channel small molecule antagonists: fluorescence cell-based qHTS assay (AID 1671200). Also: nearly all actives have a fitted effect of over 50% in size. Also: potency is read from the fitted curve at half-maximal effect. In short, it runs like this:
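Measured: Tl+ flux via fluorescence (480/540 nm) in hERG-expressing U2OS cells after 1 h dye loading at room temperature.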
A general note: hERG is a cardiac potassium channel; its block is linked to QT prolongation.

Test [16] can be described thus: Caspase-3/7 induction in HepG2 cells by small molecules, qHTS assay (AID 1346978). Also: nearly all actives have a fitted effect of over 15% in size. In short, it runs like this: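 Wild-type HepG2 cells (2,000/well) were settled 5 h at 37 C, 5% CO2, then exposed to compounds in DMSO for 17 h. Caspase-3/7 activity was read by luminescence 30 min after adding Caspase-Glo 3/7 reagent at room temperature.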
The target of test [17] is Nuclear receptor subfamily 1 group I member 2 (Rattus norvegicus) (UniProt Q9R1A7). In words: Rat pregnane X receptor (rPXR) activation by small molecules, qHTS assay (AID 1346983). Also: nearly all actives have a fitted effect of over 20% in size. The note with it: rPXR luciferase reporter cells, One-Glo luminescence, 24 h; active compounds read high. In short, it runs like this:
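Cell-based rPXR luciferase reporter assay, 2,000 cells per well, rested 5hr at 37 C before compound addition in DMSO, then 24 hr at 37 C. One-Glo reagent was added and luminescence read after 30 min at room temperature.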

Test [18] has as its target Nuclear receptor subfamily 1 group I member 2 (Homo sapiens) (UniProt O75469). In words: Human pregnane X receptor (PXR) activation by small molecules, qHTS assay (AID 1346985). Also: nearly all actives have a fitted effect of over 40% in size. In short, it runs like this: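 DPX-2 cells (HepG2 co-transfected with a PXR response element and a CYP3A4-promoter luciferase construct) were seeded at 2,000 per well, rested 5 hr at 37C, then exposed to DMSO-dissolved compounds for 24 hr. Activation was read as luciferase luminescence.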

Values without a mark were called inactive. Results filed as inconclusive are left out. Activity calls are given as the source filed them. Unless noted, calls follow the shape of the dose curve; as a rule, active = well fitted curve in the direction sought with a large enough effect in the repeat runs; inconclusive = weak or mixed curves; inactive = no such curve, though single readings can be large; an effect the other way counts as inactive or inconclusive.
% is scaled to controls: 0 for no effect and ±100 for the full control effect.

Nuclear receptor subfamily 1 group I member 2 (Homo sapiens), sequence (O75469 whole entry, looked up): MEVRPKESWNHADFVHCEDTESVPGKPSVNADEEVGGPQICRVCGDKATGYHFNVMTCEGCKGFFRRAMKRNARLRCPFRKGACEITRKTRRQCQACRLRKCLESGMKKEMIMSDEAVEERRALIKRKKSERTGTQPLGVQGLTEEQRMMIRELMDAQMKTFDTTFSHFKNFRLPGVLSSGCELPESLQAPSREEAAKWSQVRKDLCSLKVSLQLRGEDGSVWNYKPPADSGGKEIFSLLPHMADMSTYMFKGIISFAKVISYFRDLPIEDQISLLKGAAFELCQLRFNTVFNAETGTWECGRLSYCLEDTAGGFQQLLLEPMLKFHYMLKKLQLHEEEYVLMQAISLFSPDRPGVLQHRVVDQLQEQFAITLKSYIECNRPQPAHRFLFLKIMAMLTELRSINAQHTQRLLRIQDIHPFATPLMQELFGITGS
Cytochrome P450 3A4 (Homo sapiens), sequence (P08684 whole entry, looked up): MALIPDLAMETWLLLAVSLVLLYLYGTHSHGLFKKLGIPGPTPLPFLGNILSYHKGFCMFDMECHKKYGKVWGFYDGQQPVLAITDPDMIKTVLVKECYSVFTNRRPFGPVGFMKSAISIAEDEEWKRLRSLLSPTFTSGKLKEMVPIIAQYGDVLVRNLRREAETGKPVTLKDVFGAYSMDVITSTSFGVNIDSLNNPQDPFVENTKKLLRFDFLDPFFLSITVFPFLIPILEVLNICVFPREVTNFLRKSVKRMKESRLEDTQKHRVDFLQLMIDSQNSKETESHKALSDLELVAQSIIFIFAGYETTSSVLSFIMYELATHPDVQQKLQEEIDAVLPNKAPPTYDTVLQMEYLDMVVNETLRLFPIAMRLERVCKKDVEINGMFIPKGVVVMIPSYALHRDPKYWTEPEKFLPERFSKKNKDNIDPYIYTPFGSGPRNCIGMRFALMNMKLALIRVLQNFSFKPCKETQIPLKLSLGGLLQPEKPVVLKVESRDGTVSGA
Acetylcholinesterase (Homo sapiens), sequence (P22303 whole entry, looked up): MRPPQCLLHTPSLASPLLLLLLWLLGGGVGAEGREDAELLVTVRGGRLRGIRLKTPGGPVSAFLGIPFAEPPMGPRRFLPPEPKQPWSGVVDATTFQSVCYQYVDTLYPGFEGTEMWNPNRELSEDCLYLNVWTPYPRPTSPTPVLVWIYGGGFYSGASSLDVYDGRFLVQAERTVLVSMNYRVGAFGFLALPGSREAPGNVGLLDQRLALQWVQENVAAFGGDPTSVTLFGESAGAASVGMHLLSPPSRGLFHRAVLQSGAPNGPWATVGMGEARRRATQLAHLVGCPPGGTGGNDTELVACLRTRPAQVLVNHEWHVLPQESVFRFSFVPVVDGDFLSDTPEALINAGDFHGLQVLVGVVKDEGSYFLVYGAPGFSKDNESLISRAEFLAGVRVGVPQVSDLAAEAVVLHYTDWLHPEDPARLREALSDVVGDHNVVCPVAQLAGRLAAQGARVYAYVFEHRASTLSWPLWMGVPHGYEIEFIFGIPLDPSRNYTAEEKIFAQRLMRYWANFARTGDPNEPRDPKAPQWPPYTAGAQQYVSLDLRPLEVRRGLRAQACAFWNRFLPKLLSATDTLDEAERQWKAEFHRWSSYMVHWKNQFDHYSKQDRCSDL
Cytochrome P450 2C9 (Homo sapiens), sequence (P11712 whole entry, looked up): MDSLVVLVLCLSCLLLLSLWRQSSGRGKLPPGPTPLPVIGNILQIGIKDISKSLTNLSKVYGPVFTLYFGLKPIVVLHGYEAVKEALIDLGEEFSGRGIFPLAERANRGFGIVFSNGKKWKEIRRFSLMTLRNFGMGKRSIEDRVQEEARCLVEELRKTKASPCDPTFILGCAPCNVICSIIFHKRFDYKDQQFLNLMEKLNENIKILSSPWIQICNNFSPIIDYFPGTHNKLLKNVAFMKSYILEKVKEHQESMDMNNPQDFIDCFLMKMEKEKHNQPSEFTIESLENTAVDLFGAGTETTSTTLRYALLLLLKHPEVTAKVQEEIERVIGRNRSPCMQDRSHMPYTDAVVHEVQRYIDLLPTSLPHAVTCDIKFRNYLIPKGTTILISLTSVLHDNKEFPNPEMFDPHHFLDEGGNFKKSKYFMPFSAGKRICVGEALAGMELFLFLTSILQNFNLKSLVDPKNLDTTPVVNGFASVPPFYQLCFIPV
Cytochrome P450 2C19 (Homo sapiens), sequence (P33261 whole entry, looked up): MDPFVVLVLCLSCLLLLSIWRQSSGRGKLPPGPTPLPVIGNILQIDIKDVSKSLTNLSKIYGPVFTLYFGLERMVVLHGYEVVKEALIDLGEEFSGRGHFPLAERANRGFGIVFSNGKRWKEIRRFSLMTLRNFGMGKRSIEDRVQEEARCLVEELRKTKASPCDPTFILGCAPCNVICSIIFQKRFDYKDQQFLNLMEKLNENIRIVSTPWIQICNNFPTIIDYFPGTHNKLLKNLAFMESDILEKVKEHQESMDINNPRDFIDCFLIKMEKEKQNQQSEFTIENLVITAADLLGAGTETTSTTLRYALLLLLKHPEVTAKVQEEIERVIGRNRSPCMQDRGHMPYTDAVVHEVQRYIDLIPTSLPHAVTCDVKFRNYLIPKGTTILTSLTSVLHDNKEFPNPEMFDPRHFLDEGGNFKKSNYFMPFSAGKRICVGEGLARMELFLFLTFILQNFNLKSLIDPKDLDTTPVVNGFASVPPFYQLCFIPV
Cytochrome P450 1A2 (Homo sapiens), sequence (P05177 whole entry, looked up): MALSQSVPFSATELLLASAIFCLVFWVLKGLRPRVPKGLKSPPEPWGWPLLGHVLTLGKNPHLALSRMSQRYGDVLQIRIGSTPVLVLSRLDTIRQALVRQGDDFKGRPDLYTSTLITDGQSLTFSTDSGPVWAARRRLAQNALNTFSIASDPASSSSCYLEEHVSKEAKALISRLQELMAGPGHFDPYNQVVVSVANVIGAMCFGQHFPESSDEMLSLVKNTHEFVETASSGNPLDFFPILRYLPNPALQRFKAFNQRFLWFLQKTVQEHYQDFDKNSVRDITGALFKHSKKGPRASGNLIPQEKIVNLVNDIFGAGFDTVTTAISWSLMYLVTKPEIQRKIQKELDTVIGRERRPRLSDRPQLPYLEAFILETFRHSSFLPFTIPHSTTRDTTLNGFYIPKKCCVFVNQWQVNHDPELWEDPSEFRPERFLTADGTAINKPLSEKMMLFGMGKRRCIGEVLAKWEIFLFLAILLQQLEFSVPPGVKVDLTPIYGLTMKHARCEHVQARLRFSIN
Voltage-gated inwardly rectifying potassium channel KCNH2 (Homo sapiens), sequence (Q12809 whole entry, looked up): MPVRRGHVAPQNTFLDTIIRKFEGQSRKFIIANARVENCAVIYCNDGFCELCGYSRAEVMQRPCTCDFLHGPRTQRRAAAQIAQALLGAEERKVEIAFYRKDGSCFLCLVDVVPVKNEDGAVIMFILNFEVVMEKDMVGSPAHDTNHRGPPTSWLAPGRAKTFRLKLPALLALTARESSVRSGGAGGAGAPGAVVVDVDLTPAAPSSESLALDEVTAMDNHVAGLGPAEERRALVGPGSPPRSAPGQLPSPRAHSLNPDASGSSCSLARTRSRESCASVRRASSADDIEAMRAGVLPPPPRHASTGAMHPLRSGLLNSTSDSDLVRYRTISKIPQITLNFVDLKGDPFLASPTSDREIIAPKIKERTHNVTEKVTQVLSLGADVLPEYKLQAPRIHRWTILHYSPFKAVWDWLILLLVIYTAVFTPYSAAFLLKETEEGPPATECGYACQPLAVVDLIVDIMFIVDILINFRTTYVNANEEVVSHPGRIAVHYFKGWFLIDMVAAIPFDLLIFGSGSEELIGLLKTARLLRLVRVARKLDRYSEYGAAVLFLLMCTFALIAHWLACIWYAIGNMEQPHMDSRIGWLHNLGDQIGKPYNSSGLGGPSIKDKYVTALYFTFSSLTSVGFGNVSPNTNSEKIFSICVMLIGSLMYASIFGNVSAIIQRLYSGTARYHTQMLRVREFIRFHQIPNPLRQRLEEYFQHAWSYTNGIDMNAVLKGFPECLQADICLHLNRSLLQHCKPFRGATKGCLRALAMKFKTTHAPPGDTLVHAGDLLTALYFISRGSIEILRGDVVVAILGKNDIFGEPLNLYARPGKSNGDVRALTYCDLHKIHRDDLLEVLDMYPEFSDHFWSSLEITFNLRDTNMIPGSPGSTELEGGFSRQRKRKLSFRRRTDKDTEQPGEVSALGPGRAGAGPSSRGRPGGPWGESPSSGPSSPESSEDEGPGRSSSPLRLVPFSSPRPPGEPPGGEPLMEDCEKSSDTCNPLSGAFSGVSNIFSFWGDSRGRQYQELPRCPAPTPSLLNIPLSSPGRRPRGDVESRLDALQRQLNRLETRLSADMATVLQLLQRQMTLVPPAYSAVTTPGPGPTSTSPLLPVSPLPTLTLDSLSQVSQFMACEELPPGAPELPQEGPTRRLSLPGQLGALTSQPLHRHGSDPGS
Cytochrome P450 2D6 (Homo sapiens), sequence (P10635 whole entry, looked up): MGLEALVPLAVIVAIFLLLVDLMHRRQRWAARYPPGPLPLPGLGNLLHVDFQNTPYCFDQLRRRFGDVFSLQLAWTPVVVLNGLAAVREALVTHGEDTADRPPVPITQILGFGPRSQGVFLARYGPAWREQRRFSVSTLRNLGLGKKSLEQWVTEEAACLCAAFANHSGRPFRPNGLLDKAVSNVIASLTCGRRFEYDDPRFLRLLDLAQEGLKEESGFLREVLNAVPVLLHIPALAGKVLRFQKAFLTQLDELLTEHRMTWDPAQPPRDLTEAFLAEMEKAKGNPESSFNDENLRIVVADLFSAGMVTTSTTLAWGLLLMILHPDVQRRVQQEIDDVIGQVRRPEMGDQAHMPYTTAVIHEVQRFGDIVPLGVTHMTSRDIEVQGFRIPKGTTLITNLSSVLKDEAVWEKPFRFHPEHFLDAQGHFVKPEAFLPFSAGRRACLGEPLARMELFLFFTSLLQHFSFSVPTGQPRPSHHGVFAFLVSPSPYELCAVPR

In the case of `CCN1CCCC1CNC(=O)C(O)(c1ccccc1)c1ccccc1` (stereo not drawn), the Potency entry in test [1], in test [2], in test [4], in test [5], in [6] and in [7] was “inactive” each time. The Potency entry in test [8], in [9], in test [11], in [12] and in test [13] was “inactive” each time. For the same compound, the result in [3] was inactive. Moreover, the Potency in test [10] and in test [14] was 4.9 µM (active) in each case.

For the compound `C=C(Cl)CSC(=S)N(CC)CC`, the Potency entry in test [1], in test [2], in [4], in test [5], in [6] and in test [7] was “inactive” throughout. For the same compound, the Potency entry in test [8], in [9] and in test [10] was “inactive” in each case. The compound was called inactive in test [3]. Moreover, the Potency in [11] was 34.7 µM (active); in test [12] it was 38.9 µM (active); in test [13] it was 9.77 µM (active); in test [15] it was 53.5 µM (active).

For the compound `O=C1CCCCC1Cl` (stereo not drawn), the Potency entry in [1], in [2], in test [4], in [5], in test [6] and in test [7] was “inactive” throughout. Besides, the Potency entry in test [8], in test [9], in [10], in test [12] and in [14] was “inactive” each time. For the same compound, the compound was called inactive in [16] and in [3]. Also, the figures for the Potency in test [11] and in test [13] were 40.4 µM (active) and 36 µM (active), respectively.

Regarding `CCOP(=O)(CN(CCO)CCO)OCC`, the Potency entry in test [1], in test [2], in test [4], in [5], in [6] and in test [8] was “inactive” in each case. The Potency entry in [9], in test [10], in [12], in test [15] and in test [14] was “inactive” throughout. The outcome in test [16] and in test [3] was inactive.

With `COc1cccc([C@@]2(O)CCCC[C@@H]2CN(C)C)c1`, the Potency result in test [1], in [2], in test [4], in test [5], in test [18] and in [6] was “inactive” each time. Moreover, the Potency entry in [7], in test [8], in test [9], in test [11], in test [12] and in test [13] was “inactive” each time. Besides, the Potency result in [15] and in test [14] was “inactive” throughout. In addition, the outcome in [16] and in test [3] was inactive. Moreover, the max activation in test [17] is -2.97%.

Regarding `CCCOc1nn(C(=O)NS(=O)(=O)c2ccccc2C(=O)OC)c(=O)n1C`, the Potency result in test [1], in test [4], in test [5], in [6], in test [7] and in test [8] was “inactive” throughout. The Potency result in test [9], in [10], in test [11], in [13] and in [14] was “inactive” throughout. The outcome in [3] was inactive.

In the case of `COc1cc(CCN)cc(OC)c1OC`, the Potency result in test [1], in [4], in [5], in test [8], in test [9] and in test [10] was “inactive” throughout. The Potency entry in test [11], in test [12], in [15] and in test [14] was “inactive” in each case. Besides, the compound was called inactive in [16] and in test [3]. Moreover, in test [13], the Potency is 38.7 µM (active).

Source of the values: PubChem BioAssay (Tox21).
